# PubChem BioAssay
# Values without a mark were called inactive.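 How the source made its calls: active means luciferase signal above three times the same-plate solvent-only control wells; inactive means the rest.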
# Target: Mitogen-activated protein kinase 7 (Homo sapiens) (UniProt Q13164)
# Experiment: Gal4-ERK5 driven luciferase induction – cell-based, HTS, primary screen (AID 1508626);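 further: luciferase driven by Gal4-ERK5 fusion binding five Gal4 sites before minimal TATA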
# Conditions: HeLa Gal4-ERK5 transactivation, 18 h, at 5 µM, hits give high values
# Mitogen-activated protein kinase 7 (Homo sapiens), sequence (Q13164 whole entry, looked up, the tested form may be a part): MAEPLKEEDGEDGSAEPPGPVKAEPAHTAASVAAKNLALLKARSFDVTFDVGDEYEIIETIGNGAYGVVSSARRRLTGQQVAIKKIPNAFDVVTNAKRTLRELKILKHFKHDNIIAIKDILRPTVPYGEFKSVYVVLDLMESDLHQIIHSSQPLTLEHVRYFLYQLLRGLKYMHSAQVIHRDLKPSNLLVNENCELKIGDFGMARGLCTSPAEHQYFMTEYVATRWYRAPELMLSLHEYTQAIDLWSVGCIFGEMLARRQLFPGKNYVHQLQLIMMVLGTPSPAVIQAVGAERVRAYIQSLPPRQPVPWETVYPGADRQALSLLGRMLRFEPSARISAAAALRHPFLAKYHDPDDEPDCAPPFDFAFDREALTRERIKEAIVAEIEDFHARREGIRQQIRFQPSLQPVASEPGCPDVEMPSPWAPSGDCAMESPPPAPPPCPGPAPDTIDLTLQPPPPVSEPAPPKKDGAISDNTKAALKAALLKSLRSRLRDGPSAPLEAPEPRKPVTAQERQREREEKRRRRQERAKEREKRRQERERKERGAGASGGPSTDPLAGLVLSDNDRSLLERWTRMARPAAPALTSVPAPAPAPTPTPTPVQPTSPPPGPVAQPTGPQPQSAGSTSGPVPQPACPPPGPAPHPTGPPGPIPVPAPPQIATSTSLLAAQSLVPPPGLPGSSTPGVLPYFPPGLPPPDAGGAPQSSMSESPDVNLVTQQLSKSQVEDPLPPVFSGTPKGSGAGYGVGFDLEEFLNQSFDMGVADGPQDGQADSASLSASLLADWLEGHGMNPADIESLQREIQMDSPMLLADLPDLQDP
row,Compound,luciferase signal [AU]
1,CCN1C[C@]2(COC)[C@H](O)C[C@H](OC)[C@]34C1[C@H]([C@H](OC)[C@H]23)[C@]1(OC(C)=O)[C@H]2[C@@H](OC(=O)c3ccccc3)[C@](O)(C[C@H]24)[C@@H](OC)[C@@H]1O,16
2,CC[C@@H](C)C(=O)O[C@H]1[C@H](O)[C@H]2[C@@H](CN3C[C@@H](C)CC[C@H]3[C@@]2(C)O)[C@@H]2C[C@]34O[C@]5(O)[C@@H](OC(=O)[C@](C)(O)[C@@H](C)O)CC[C@@]3(C)[C@@H]5[C@@H](OC(C)=O)[C@@H](OC(C)=O)[C@H]4[C@@]21O,88
3,CC(=O)OC1C[C@@]2(C)[C@H](c3ccoc3)C[C@H]3O[C@]32[C@]2(C)C(=O)C(O)=C3C(C)(C)C(=O)C=C[C@]3(C)C12 (some centres undefined),12
4,CC(=O)OCC1=C(C(=O)O)N2C(=O)[C@@H](NC(=O)CCCC(N)C(=O)O)[C@H]2SC1 (some centres undefined),56
5,CC[C@H]1[C@@H]2C[C@H]3[C@@H]4N(C)c5ccccc5[C@]45C[C@@H]([C@H]2[C@H]5O)N3[C@@H]1O,116
6,COC(=O)C1=CO[C@@H](C)[C@@H]2CN3CC[C@@]4(C(=O)Nc5ccccc54)[C@H]3C[C@H]12,32
7,C=C[C@H]1CN2CC[C@H]1C[C@H]2[C@H](OC(=O)OCC)c1ccnc2ccc(OC)cc12,28
8,COc1cc([C@@H]2c3cc4c(cc3[C@@H](O)[C@H]3COC(=O)[C@H]23)OCO4)cc(OC)c1O,72
9,COC(=O)C1=CO[C@@H](C)[C@@H]2CN3CC[C@@]4(C(=O)Nc5ccccc54)[C@@H]3C[C@H]12,24
